Screens: PubChem, National Center for Advancing Translational Sciences (NCATS)
TDP1 cell noCPT: qHTS for Inhibitors of human tyrosyl-DNA phosphodiesterase 1 (TDP1): qHTS in cells in absence of CPT | DT40 Tdp1-/- hTDP1 cells, no CPT, ATP luminescence, 48 h | Potency, µM (series often up to 46.2 µM), for the others: top-dose activity change, negative = growth inhibition, usual class: inhibitors | hit rate 15% among 420,000 | AID 686978, 2013; further: potency means the concentration at half of the fitted maximal effect; nearly all actives have a fitted effect of over 55% in size
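Luminescent ATP content (CellTiter-Glo) served as the growth readout. Knockout chicken DT40 cells expressing human TDP1 were exposed to compounds without camptothecin for a minimum 48 hr at 37 °C.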
VP16 counter: Gal4-VP16 reporter inhibition counter-screen; Drosophila S2 Gal4-VP16 UAS-luciferase, luminescence, 20 h; Potency, µM (doses to about 53.6 µM), for inactives: top-dose activity, negative = inhibition, usual class: inhibitors; hit rate 3.5% among 310,000; AID 2546;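 further: Gal4-VP16 expression switched on by copper sulfate through the metallothionein promoter; potency means the concentration at half of the fitted maximal effect; nearly all actives have a fitted effect of over 50% in size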
DT40 TDP1 CPT: growth inhibition of DT40 Tdp1-/-;hTDP1 cells with camptothecin (screen for TDP1 inhibitors); hit rate 12% among 420,000; chicken DT40 Tdp1-/-;hTDP1 cells + 20 nM CPT, ATP luminescence, 48 h; Potency, µM (titrated, usually from 46.2 µM), for inactives: at the top dose activity change, negative = growth inhibition, hits mostly inhibitors; AID 686979; further: potency means the concentration at half of the fitted maximal effect; nearly all actives have a fitted effect of over 55% in size
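Chicken DT40 Tdp1-/- cells complemented with human TDP1, 400 cells/well, exposed to compounds plus 20 nM camptothecin for at least 48 h at 37 C; viability read as ATP content by CellTiter-Glo luminescence.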
RORgamma inh: ROR gamma (mouse) transcription inhibition | P51450 | Drosophila S2 Gal4-RORgamma UAS-luciferase reporter, 20 h | Potency, µM (titrated, usually from 53.6 µM), inactives show top-dose activity change, negative = inhibition, usual class: inhibitors | hit rate 5.4% among 310,000; further: potency means the concentration at half of the fitted maximal effect; nearly all actives have a fitted effect of over 60% in size
Target sequence (P51450 whole entry, looked up, the tested form may be a part): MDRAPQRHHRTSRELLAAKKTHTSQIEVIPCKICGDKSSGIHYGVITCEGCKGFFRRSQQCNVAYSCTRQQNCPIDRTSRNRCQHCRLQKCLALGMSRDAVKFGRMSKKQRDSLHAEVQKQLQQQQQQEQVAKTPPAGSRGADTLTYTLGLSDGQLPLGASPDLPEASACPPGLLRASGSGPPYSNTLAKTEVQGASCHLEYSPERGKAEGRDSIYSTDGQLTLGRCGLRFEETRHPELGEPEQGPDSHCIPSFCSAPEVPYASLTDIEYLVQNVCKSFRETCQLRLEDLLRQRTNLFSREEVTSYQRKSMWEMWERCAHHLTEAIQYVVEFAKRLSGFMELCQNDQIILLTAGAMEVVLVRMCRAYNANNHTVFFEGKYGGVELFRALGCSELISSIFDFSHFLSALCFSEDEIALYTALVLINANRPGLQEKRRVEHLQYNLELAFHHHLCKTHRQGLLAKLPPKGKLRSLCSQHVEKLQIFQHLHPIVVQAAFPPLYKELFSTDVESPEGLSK
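Drosophila S2 cells stably expressing Gal4-DBD/mouse RORγ fusion under metallothionein promoter plus UAS-luciferase; compound 1 h, then 700 uM CuSO4 induction for 20 h at ambient temperature; inhibition read as reduced luminescence.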
IL1B secr inh: blocks inflammasome-driven IL-1 beta release; THP-1 LPS/ATP IL-1B secretion, AlphaLISA, 16 h; stronger effect = lower value; activity change, % at 57.5 µM; hit rate 4.7% among 360,000; in the data active means activity change below about -50%; inconclusive means mostly about -30% to -49%
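THP-1 cells pretreated 1 hr with compounds (up to 57.5 uM final), then stimulated with LPS (250 ng/mL final) plus ATP (1.25 mM final); secreted IL-1B measured by AlphaLISA after 16 hr, decreased signal indicating inhibition.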
ELG1 repair inh: blocks ELG1-dependent DNA repair in HEK293T cells. HEK293T ELG1-luciferase reporter, luminescence, 16 h; DNA damage induced by 5-fluorouridine. Potency, µM (highest dose often 46.1 µM), for inactives: at the top dose activity change, negative = inhibition, most hits filed as inhibitors. hit rate 2.3% among 330,000; further: potency means the concentration at half of the fitted maximal effect; nearly all actives have a fitted effect of over 55% in size
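Luminescence from the luciferase reporter, measured 30 min after ONE-Glo reagent at room temperature, was the read-out. Beforehand, 2,000 cells per well were exposed for 16 hr at 37 °C to 5-fluorouridine together with compound or vehicle.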
The depositor's hits bear a star; [ ] = remark or other dose. Most compounds without a hit are left out; they make up all but 21% or so of the library. Unless noted, the call rests on the fitted dose curve; in most records, active means well fitted curve in the direction sought with a large enough effect; inconclusive means small, poorly fitted or top-dose-only effect, or another doubt; inactive means no such curve, though single readings can be large; an effect the other way counts as inactive or inconclusive. On the % scale 0 is the no-effect control and ±100 the full control effect.

For Cc1cccc(NC(=O)CN2C(=O)C3(SCC(=O)N3c3ccccc3)c3ccccc32)c1 (stereo not drawn) the results were TDP1 cell noCPT inconclusive and DT40 TDP1 CPT 23.1µM*.
`Fc1ccc2cc(-c3ccsc3)ncc2c1` gave TDP1 cell noCPT -12.4%, DT40 TDP1 CPT 0.4%, IL1B secr inh 10.0 and ELG1 repair inh inconclusive.
CCOC(=O)c1cnc2ccc(OCC)cc2c1NCc1ccccc1 was read as TDP1 cell noCPT 6.51µM*, VP16 counter 5.01µM*, DT40 TDP1 CPT 5.8µM*, RORgamma inh 2.82µM*, IL1B secr inh inconclusive and ELG1 repair inh inconclusive.
`Cc1ccc2c(c1)C(=O)C(=O)N2Cc1ccc(C(F)(F)F)cc1` gave TDP1 cell noCPT 1.03µM*, DT40 TDP1 CPT 0.92µM*, IL1B secr inh 62.5 and ELG1 repair inh inconclusive.
C=CCOc1cccn2c(N(C=O)Cc3ccccc3)c(CC)nc12 was read as TDP1 cell noCPT 11.6µM*, DT40 TDP1 CPT 13µM* and IL1B secr inh 31.2.
CCCCOc1ccc(N2CC(C(=O)NCc3ccco3)CC2=O)cc1 (stereo not drawn) was read as TDP1 cell noCPT -16.2%, VP16 counter 7.8%, DT40 TDP1 CPT 7.4%, RORgamma inh -2.6%, IL1B secr inh 36.1 and ELG1 repair inh inconclusive.
For CN(c1ccc(C(=O)NCc2ccncc2)cc1)S(=O)(=O)c1ccc(Cl)cc1 the results were TDP1 cell noCPT inconclusive, VP16 counter -2.8%, DT40 TDP1 CPT inconclusive, RORgamma inh inconclusive, IL1B secr inh inactive and ELG1 repair inh -1.4%.
`CCCC(=O)N1CCCC1(C)C(=O)Nc1ccc(OC(F)F)cc1` (stereo not drawn) gave TDP1 cell noCPT -6.5%, DT40 TDP1 CPT 9.0% and IL1B secr inh 26.8.
Screening CCOc1ccccc1CN1CCN(C2CCSCC2)CC1CCO (stereo not drawn) returned TDP1 cell noCPT 2.0%, VP16 counter -1.3%, DT40 TDP1 CPT 7.5%, RORgamma inh -2.6%, IL1B secr inh 1.4 and ELG1 repair inh -2.1%.
COc1ccccc1N1CCN(C(=O)CNC(=O)c2ccc(Cl)cc2Cl)CC1 was read as TDP1 cell noCPT inconclusive, VP16 counter 7.0%, DT40 TDP1 CPT inconclusive, RORgamma inh 3.6%, IL1B secr inh 18.4 and ELG1 repair inh inconclusive.
For CC(=O)OCC(NC(=O)C1CCCN1C(=O)OC(C)(C)C)C1OC(n2ccc(=O)[nH]c2=O)C(OC(C)=O)C1OC(C)=O (stereo not drawn) the results were VP16 counter -3.6% and RORgamma inh -10.7%.
`COc1cccc(-c2nc(-c3ccccc3)c3ccc(Cl)cc3n2)c1` gave TDP1 cell noCPT -1.6%, DT40 TDP1 CPT -29.4% and IL1B secr inh 15.4.
`COc1ccc(-c2cc(-c3n[nH]c(=S)n3-c3cccc4ccccc34)[nH]n2)cc1` gave TDP1 cell noCPT -1.0%, VP16 counter -1.7%[10 µM], DT40 TDP1 CPT 9.8%, RORgamma inh inconclusive, IL1B secr inh -10.8 and ELG1 repair inh -18.9%.
Screening CCOc1ccccc1C(=O)Nc1ccc2nc3c(c(Nc4ccc(OC)c(OC)c4)c2c1)CCCC3 returned TDP1 cell noCPT 5.17µM* and DT40 TDP1 CPT 4.11µM*.
`COCCCNC(=O)CSc1c2c(nc3ccc(Cl)cc13)CCCC2` gave TDP1 cell noCPT inconclusive, VP16 counter -3.2%, DT40 TDP1 CPT inconclusive, RORgamma inh inconclusive, IL1B secr inh -155.5* and ELG1 repair inh -7.9%.
`CCn1c(=O)n(CC)c2cc(N3CCCC3)c(NC(=O)c3ccc(F)cc3)cc21` gave TDP1 cell noCPT 18.4µM*, VP16 counter -2.1%, DT40 TDP1 CPT 23.1µM*, RORgamma inh 0.0%, IL1B secr inh 48.7 and ELG1 repair inh inconclusive.
For Cc1ccc(NC(=O)COc2ccccc2[N+](=O)[O-])nc1 the results were TDP1 cell noCPT inconclusive, VP16 counter inconclusive, DT40 TDP1 CPT 2.2%, RORgamma inh 6.31µM*, IL1B secr inh 20.0 and ELG1 repair inh inconclusive.
Cc1cc(C)nc(Nc2nc(C(N)Cc3ccc(C(F)(F)F)cc3)cs2)n1 (stereo not drawn) was read as TDP1 cell noCPT 6.51µM*, DT40 TDP1 CPT 6.51µM* and IL1B secr inh -81.0*.
Screening Cc1[nH]c2ccccc2c1C=NNC(=O)c1cc(-c2cccnc2)nc2ccccc12 returned TDP1 cell noCPT 7.31µM*, DT40 TDP1 CPT 13µM*, IL1B secr inh 21.5 and ELG1 repair inh 16.4µM*.
CCN1CCN(c2cc(C(C)(C)C)nc3c(-c4ccccc4)c(C)nn23)CC1 was read as TDP1 cell noCPT 18.4µM*, VP16 counter -1.3%, DT40 TDP1 CPT inconclusive, RORgamma inh -0.7%, IL1B secr inh inconclusive and ELG1 repair inh 29.6%.
For O=C(/C=C/c1ccc(O)c(O)c1)c1ccc(O[C@@H]2O[C@H](CO)[C@@H](O)[C@H](O)[C@H]2O)c(O)c1O the results were VP16 counter -14.8% and RORgamma inh 1.3%.
For COC(=O)c1cn(CCOc2ccccc2OC)c2ccccc12 the results were TDP1 cell noCPT 14.6µM*, VP16 counter inconclusive, DT40 TDP1 CPT 18.4µM*, RORgamma inh inconclusive, IL1B secr inh -4.3 and ELG1 repair inh inconclusive.
O=c1c2cc(F)ccc2sn1-c1ccc(F)cc1 was read as TDP1 cell noCPT 3.26µM*, DT40 TDP1 CPT 2.59µM*, IL1B secr inh -114.1* and ELG1 repair inh 18.9%.
COC(=O)COc1ccc(Oc2nc(NC(C)(C)C)nc(N(C)C)n2)nn1 was read as TDP1 cell noCPT -28.3% and DT40 TDP1 CPT 0.6%.
For NS(=O)(=O)c1ccc(CCNC(=O)CSc2nc3ccsc3c(=O)n2Cc2ccccn2)cc1 the results were TDP1 cell noCPT -27.2%, DT40 TDP1 CPT -4.4% and IL1B secr inh -5.3.
`COc1cc(NC(=O)Cn2c(SCc3ccc(F)cc3)nc3cccnc32)cc(OC)c1` gave TDP1 cell noCPT -22.5% and DT40 TDP1 CPT -10.1%.
Oc1ccc(Br)cc1-c1nc2cnccn2c1NC1CCCCC1 was read as TDP1 cell noCPT -24.7%, VP16 counter inconclusive, DT40 TDP1 CPT -19.0%, RORgamma inh 12.6µM*, IL1B secr inh -70.3* and ELG1 repair inh -10.6%.
For COc1ccc(CCNC(=O)CCc2c(C)nc3cc(-c4ccccc4OC)nn3c2C)c(OC)c1 the results were TDP1 cell noCPT 16.4µM* and DT40 TDP1 CPT inconclusive.
`Cc1ccc(NC(=O)c2cc(NC(=O)c3ccco3)ccc2N2CCOCC2)cc1` gave TDP1 cell noCPT 16.4µM*, VP16 counter -12.5%, DT40 TDP1 CPT inconclusive, RORgamma inh -37.2%, IL1B secr inh -25.9 and ELG1 repair inh -29.5%.
